Test results as given in paper PMC8384837, “Expanding the binding specificity for RNA recognition by a PUF domain”.
Positions count from the first letter of the chain named.

How the values were obtained:
Assay in all cases: yeast three-hybrid, YBZ-1, SC-Leu-His + 0.5 mM 3-AT, 4 days
Settings in all cases: tags: N-Gal4 AD-HA kept; label: inside an RPR1-promoter hybrid RNA with tandem MS2 sites; ssRNA
PUM1 PUF domain R5-TRA = PUM1 PUF domain R5-TRA (Homo sapiens, UniProt Q14671 828-1176, C1007T;Q1011A)
Sequence of PUM1 PUF domain R5-TRA (Q14671 828-1176 C1007T/Q1011A): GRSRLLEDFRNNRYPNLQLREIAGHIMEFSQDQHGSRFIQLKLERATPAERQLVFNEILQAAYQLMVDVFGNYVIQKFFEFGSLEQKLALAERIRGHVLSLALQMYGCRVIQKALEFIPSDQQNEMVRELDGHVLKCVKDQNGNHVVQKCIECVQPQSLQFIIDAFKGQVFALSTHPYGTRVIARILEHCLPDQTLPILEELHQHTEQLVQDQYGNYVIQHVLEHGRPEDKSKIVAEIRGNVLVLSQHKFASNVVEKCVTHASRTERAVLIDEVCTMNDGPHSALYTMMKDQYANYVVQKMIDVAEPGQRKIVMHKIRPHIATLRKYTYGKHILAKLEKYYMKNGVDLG
Summary of the method: (§1)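 Sequencing with Illumina followed PCR amplification of the repeat regions from transformants grown four days on SC-Leu (input) or SC-Leu-His + 0.5 mM 3-AT (selection). The transformants were strain YBZ-1 with a LexA–MS2 coat fusion and a HIS3 reporter, carrying Pumilio-1 PUF domain libraries and matching RNA elements. The interaction score is the log change in variant frequency from input to selection, computed in log2 with a pseudocount of 1 for absent variants.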

PUM1 PUF domain R2-EWT = PUM1 PUF domain R2-EWT (Homo sapiens, UniProt Q14671 828-1176, N899E;Y900W;Q903T)
Summary of the method: as §1

PUM1 PUF domain R1-RWT = PUM1 PUF domain R1-RWT (Homo sapiens, UniProt Q14671 828-1176, S863R;R864W;Q867T)
Sequence of PUM1 PUF domain R1-RWT (Q14671 828-1176 S863R/R864W/Q867T): as the sequence (Q14671 828-1176 C1007T/Q1011A) above, with S36R, R37W, Q40T, T180C, A184Q counted along it
Summary of the method: as §1

PUM1 PUF domain R1-VFR = PUM1 PUF domain R1-VFR (Homo sapiens, UniProt Q14671 828-1176, S863V;R864F;Q867R)
Summary of the method: as §1

PUM1 PUF domain R1-RFI = PUM1 PUF domain R1-RFI (Homo sapiens, UniProt Q14671 828-1176, S863R;R864F;Q867I)
Summary of the method: as §1

PUM1 PUF domain R1-KIE = PUM1 PUF domain R1-KIE (Homo sapiens, UniProt Q14671 828-1176, S863K;R864I;Q867E)
Summary of the method: as §1

PUM1 PUF domain R6-IYV = target: T1, PUM1 PUF domain R6-IYV (Homo sapiens, UniProt Q14671 828-1176, N1043I;Q1047V)
T1 sequence: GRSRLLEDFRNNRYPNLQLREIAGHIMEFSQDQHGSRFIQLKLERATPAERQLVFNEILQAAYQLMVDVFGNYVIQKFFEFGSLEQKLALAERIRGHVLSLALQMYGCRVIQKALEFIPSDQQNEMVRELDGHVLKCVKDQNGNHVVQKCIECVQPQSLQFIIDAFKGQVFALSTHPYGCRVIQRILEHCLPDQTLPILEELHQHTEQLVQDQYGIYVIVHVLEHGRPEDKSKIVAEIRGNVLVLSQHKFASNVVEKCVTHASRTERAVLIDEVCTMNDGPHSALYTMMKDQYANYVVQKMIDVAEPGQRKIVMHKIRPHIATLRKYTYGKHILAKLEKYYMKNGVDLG
Summary of the method: as §1

PUM1 PUF domain R6-CFC = target: T2, PUM1 PUF domain R6-CFC (Homo sapiens, UniProt Q14671 828-1176, N1043C;Y1044F;Q1047C)
T2 sequence: T1 sequence with I216C, Y217F, V220C
Summary of the method: as §1

PUM1 PUF domain R5-KHG = PUM1 PUF domain R5-KHG (Homo sapiens, UniProt Q14671 828-1176, C1007K;R1008H;Q1011G)
Summary of the method: as §1

PUM1 PUF domain R7-RNK = PUM1 PUF domain R7-RNK (Homo sapiens, UniProt Q14671 828-1176, S1079R;E1083K)
Sequence of PUM1 PUF domain R7-RNK (Q14671 828-1176 S1079R/E1083K): as the sequence (Q14671 828-1176 C1007T/Q1011A) above, with T180C, A184Q, S252R, E256K counted along it
Summary of the method: as §1

PUM1 PUF domain R3-VRW = PUM1 PUF domain R3-VRW (Homo sapiens, UniProt Q14671 828-1176, C935V;Q939W)
Summary of the method: as §1

PUM1 PUF domain R8-KNR = PUM1 PUF domain R8-KNR (Homo sapiens, UniProt Q14671 828-1176, N1122K;Y1123N;Q1126R)
Summary of the method: as §1

PUM1 PUF domain R6-FYI = target: T3, PUM1 PUF domain R6-FYI (Homo sapiens, UniProt Q14671 828-1176, N1043F;Q1047I)
T3 sequence: T1 sequence with I216F, V220I
Summary of the method: as §1

PUM1 PUF domain R7-RCQ = PUM1 PUF domain R7-RCQ (Homo sapiens, UniProt Q14671 828-1176, S1079R;N1080C;E1083Q)
Summary of the method: as §1

“GGCUAGAACUAGUGGAUCCCCCGGCGCCCGGCGGCUCGAGCCCGGGUAAGUGUGAAUAGUCUGCAUGCCGCCGGGCGCCAUGCCUGCAGGUCGACUCUAGAAAACAUG” was tested, and the binding signal (PUM1 PUF domain R5-TRA) was 1.91 log2 enrichment (interaction score).

“GGCUAGAACUAGUGGAUCCCCCGGCGCCCGGCGGCUCGAGCCCGGGUAAGUGUAAAAAGUCUGCAUGCCGCCGGGCGCCAUGCCUGCAGGUCGACUCUAGAAAACAUG” was tested, and the binding signal (PUM1 PUF domain R2-EWT) was 2.39 log2 enrichment (interaction score).

For “GGCUAGAACUAGUGGAUCCCCCGGCGCCCGGCGGCUCGAGCCCGGGUAAGUGUAAAUUGUCUGCAUGCCGCCGGGCGCCAUGCCUGCAGGUCGACUCUAGAAAACAUG”, the binding signal (PUM1 PUF domain R1-RWT) was 4.77 log2 enrichment (interaction score), the binding signal (PUM1 PUF domain R1-VFR) was 1.47 log2 enrichment (interaction score) and the binding signal (PUM1 PUF domain R1-RFI) was 2.47 log2 enrichment (interaction score). The binding signal (PUM1 PUF domain R1-KIE) was 3.28 log2 enrichment (interaction score).

“GGCUAGAACUAGUGGAUCCCCCGGCGCCCGGCGGCUCGAGCCCGGGUAAGUGUAAAUAGUCUGCAUGCCGCCGGGCGCCAUGCCUGCAGGUCGACUCUAGAAAACAUG” was tested, and the binding signal (PUM1 PUF domain R6-IYV) was 2.91 log2 enrichment (interaction score), the binding signal (PUM1 PUF domain R6-CFC) was 1.34 log2 enrichment (interaction score) and the binding signal (PUM1 PUF domain R5-KHG) was 3.79 log2 enrichment (interaction score). The binding signal (PUM1 PUF domain R7-RNK) was 2.47 log2 enrichment (interaction score), the binding signal (PUM1 PUF domain R3-VRW) was 3.7 log2 enrichment (interaction score) and the binding signal (PUM1 PUF domain R5-TRA) was 2.82 log2 enrichment (interaction score). The binding signal (PUM1 PUF domain R8-KNR) was 1.82 log2 enrichment (interaction score) and the binding signal (PUM1 PUF domain R6-FYI) was 2.78 log2 enrichment (interaction score).

With “GGCUAGAACUAGUGGAUCCCCCGGCGCCCGGCGGCUCGAGCCCGGGUAAGUGUAAAUGGUCUGCAUGCCGCCGGGCGCCAUGCCUGCAGGUCGACUCUAGAAAACAUG” the binding signal (PUM1 PUF domain R1-RWT) was 0.98 log2 enrichment (interaction score).

With “GGCUAGAACUAGUGGAUCCCCCGGCGCCCGGCGGCUCGAGCCCGGGUAAGUCUAAAUAGUCUGCAUGCCGCCGGGCGCCAUGCCUGCAGGUCGACUCUAGAAAACAUG” the binding signal (PUM1 PUF domain R7-RCQ) was 2.3 log2 enrichment (interaction score) and the binding signal (PUM1 PUF domain R7-RNK) was 3.45 log2 enrichment (interaction score).

For “GGCUAGAACUAGUGGAUCCCCCGGCGCCCGGCGGCUCGAGCCCGGGUAAGCGUAAAUAGUCUGCAUGCCGCCGGGCGCCAUGCCUGCAGGUCGACUCUAGAAAACAUG”, the binding signal (PUM1 PUF domain R8-KNR) was 2.46 log2 enrichment (interaction score).
